Each structure is given as a SMILES string. Inconclusive results are not listed. Values without a mark were called inactive. Active and inactive are the calls of the source. The call rests on the fitted dose curve; in most records, active means well fitted cell-killing curve with a large enough effect in the repeat runs; inconclusive means weak or mixed curves, or effect the other way; inactive means flat fitted curve, though single readings scatter.
On the % scale 0 is the no-effect control and ±100 the full control effect; potency means the concentration at half of the fitted maximal effect.

The assay in a line: Nuclear factor erythroid 2-related factor 2/antioxidant responsive element (Nrf2/ARE) small molecule agonists: qHTS cell viability counter screen in human keratinocytes (AID 1919968). Further: nearly all actives have a fitted effect of over 55% in size. The note with it: KeratinoSens HaCaT ARE cells viability, CellTiter-Fluor, 24 h; series mostly up to 92.4 µM; activity change, negative = cytotoxicity: at the top concentration. The text has this:
U.S. Tox21 Program National Center for Advancing Translational Sciences [NCATS] Division of Preclinical Innovation [DPI] U.S. Environmental Protection Agency [EPA] National Institutes of Environmental Health Sciences [NIEHS] National Toxicology Program [NTP] U.S. Food and Drug Administration [FDA] Tox21 Assay Overview: Oxidative stress has been implicated in the pathogenesis of a variety of diseases ranging from cancer to neurodegeneration. The antioxidant response element (ARE) signaling pathway plays an important role in the amelioration of oxidative stress. The KeratinoSens (Givaudan, Switzerland) is an in vitro test method which quantifies luciferase induction as a measure of activation of Keap1-Nrf2-antioxidationt/electrophile response element (ARE) dependant pathway in HaCaT human keratinocytes stably transfected with a selectable plasmid. The KeratinoSens assay is a cell-based assay with a reporter cell line to detect potential skin sensitizers by their ability to induce the Nrf2/ARE-response. The activation of the report gene under culture conditions can be detected by ONE-Glo Luciferase Assay System (Promega, Madison, WI). This cell line has been used to screen the Tox21 10K compound library to identify agonists that induce oxidative stress. The cytotoxicity of the Tox21 compound library against the KS-ARE cell line was tested in parallel by measuring the cell viability using CellTiter- Fluor assay system (Promega, Madison, WI) in the same wells.
Tox21 Assay Protocol Summary: HaCaT derived cell line KeratinoSens were dispensed at 1,500 cells/5uL/well in 1536-well white wall/solid bottom plates using a Multidrop Combi (ThermoFisher Scientific, Waltham, MA) dispenser. After the assay plates were incubated at 37 C/5% CO2 for 5 h, 23 nL of compounds dissolved in DMSO, positive controls or DMSO only was transferred to the assay plate by a pintool workstation (Kalypsys, San Diego, CA). The plates were incubated at 37 C/5% CO2 for 23 h, followed by addition of 1uL/well of CellTiter-Fluor reagent into the assay plates using a Flying Reagent Dispenser (Aurora Discovery, San Diego, CA) for cell viability readout that measures cytotoxicity. After 1 h incubation at 37 C/5% CO2 the fluorescence intensity was measured using a ViewLux (PerkinElmer, Shelton, CT) plate reader.
Regarding `C=CC(=O)OCCOCC(CC)(COCCOC(=O)C=C)COCCOC(=O)C=C`, the Potency is 31.9 µM (active).

For the compound `CC(NC(CCc1ccccc1)C(=O)O)C(=O)N1C(=O)N(C)CC1C(=O)O` (stereo not given), the “activity change, negative = cytotoxicity” value was -12.2% [at 42.5 µM].

Take `CC(=O)CC(=O)OC(C)(C)C`: the “activity change, negative = cytotoxicity” value was 0.499%.

In the case of `CCCCCCCCCC[N+](C)(C)[O-]`, the “activity change, negative = cytotoxicity” value is 7.24%.

On to `CCC(C(=O)OCCN1CCOC(c2ccccc2)C1C)c1ccccc1` (stereo not given), for which the “activity change, negative = cytotoxicity” value is 1.67% [at 42.5 µM].

As for `COc1cc(C(=O)NCCCCCC(=O)O)cc(OC)c1OC`, the “activity change, negative = cytotoxicity” value was -2.6% [at 42.5 µM].

On to `O=C(CCc1ccc(O)cc1)c1c(O)cc(O)cc1O`, for which the “activity change, negative = cytotoxicity” value was -15.9%.

With `COc1ccc(NS(=O)(=O)c2ccc(N)cc2)nn1`, the “activity change, negative = cytotoxicity” value was 1.73% [at 42.5 µM].

`COc1ccc(N)c([N+](=O)[O-])c1`: the “activity change, negative = cytotoxicity” value was -12.8%.

With `C=C(C)C(=O)OCCCCCCCCCCOC(=O)C(=C)C`, the “activity change, negative = cytotoxicity” value is 0.82%.

For the compound `NS(=O)(=O)c1cc(-c2nn[nH]n2)c(NCc2cccs2)cc1Cl`, the “activity change, negative = cytotoxicity” value is -12.4% [at 42.5 µM].

With `Cc1nc2ccc(Cl)cc2[nH]1`, the “activity change, negative = cytotoxicity” value was 0.503%.

Regarding `O=C1NCN(c2ccccc2)C12CCN(CCCC(c1ccc(F)cc1)c1ccc(F)cc1)CC2`, the Potency was 29.8 µM (active).

Consider `CC1=CCC(=C(C)C)CC1`, for which the “activity change, negative = cytotoxicity” value is -1.1%.

On to `Nc1cc(Cl)c(O)c(Cl)c1`, for which the “activity change, negative = cytotoxicity” value was -0.0826%.

With `CC1=CP(=O)(c2ccccc2)CC1` (stereo not given), the “activity change, negative = cytotoxicity” value was 10.8%.

On to `Nc1cccc(S(=O)(=O)c2cccc(N)c2)c1`, for which the “activity change, negative = cytotoxicity” value is -1.28%.

As to `CCCc1ccc(O)c(OC)c1`, the “activity change, negative = cytotoxicity” value is 1.79%.

`CNCCc1ccccn1`: the “activity change, negative = cytotoxicity” value was -12.5% [at 42.5 µM].

Regarding `O=C1c2ccccc2C(=O)c2cc(O)ccc21`, the “activity change, negative = cytotoxicity” value is -19.7%.

For `COC(=O)C(C)(C)C`, the “activity change, negative = cytotoxicity” value was 0.0129%.

For the compound `Cc1ccc(O)cn1`, the “activity change, negative = cytotoxicity” value was -2.15%.

For the compound `N[C@H](C(=O)O)[C@@H](O)c1ccc(O)c(O)c1`, the “activity change, negative = cytotoxicity” value is -0.869% [at 42.5 µM].

Consider `CCCCCC#CC(=O)OC`, for which the “activity change, negative = cytotoxicity” value was 2.8%.

Consider `CCOC(=O)c1ccccc1O`, for which the “activity change, negative = cytotoxicity” value was -5.03% [at 42.5 µM].

In the case of `CC(=O)Oc1cc(C(C)C)c(OCCN(C)C)cc1C`, the “activity change, negative = cytotoxicity” value was 3.34% [at 42.5 µM].

In the case of `Nc1ccc(Cl)cc1[N+](=O)[O-]`, the “activity change, negative = cytotoxicity” value is -12.3%.

Take `O=C(O)c1cc(O)c2c(c1)C(=O)c1cccc(O)c1C2=O`: the “activity change, negative = cytotoxicity” value is -15.2%.

Regarding `CCCCCCCCCCCCCCN(CCO)CCO`, the Potency was 27.3 µM (active).

For the compound `CCCCCCCCCCCCc1ccc(O)cc1`, the Potency is 27.3 µM (active).

Regarding `COc1ccc(CN(CCN(C)C)c2ncccn2)cc1`, the “activity change, negative = cytotoxicity” value is 1.26% [at 42.5 µM].

As to `CC(=O)NCCCCCC(=O)O`, the “activity change, negative = cytotoxicity” value was 6.06% [at 42.5 µM].

As for `CC[C@H]1OC(=O)[C@H](C)[C@@H](O[C@H]2C[C@@](C)(OC)[C@@H](O)[C@H](C)O2)[C@H](C)[C@@H](O[C@@H]2O[C@H](C)C[C@H](N(C)C)[C@H]2O)[C@](C)(OC)C[C@@H](C)C(=O)[C@H](C)[C@@H](O)[C@]1(C)O`, the “activity change, negative = cytotoxicity” value was 6.97%.

On to `CCCn1cnc2c1c(=O)n(CCCCC(C)=O)c(=O)n2C`, for which the “activity change, negative = cytotoxicity” value was 1.72% [at 42.5 µM].

Take `CCc1nnc(NS(=O)(=O)c2ccc(N)cc2)s1`: the “activity change, negative = cytotoxicity” value is -0.145% [at 42.5 µM].

For the compound `COC(=O)[C@@H]1[C@H]2C[C@H]3c4[nH]c5ccccc5c4CCN3C[C@@H]2CC[C@@H]1O`, the “activity change, negative = cytotoxicity” value was 1.1% [at 42.5 µM].

Take `COc1ccc(CN2CCN(C(c3ccc(F)cc3)c3ccc(F)cc3)CC2)c(OC)c1OC`: the Potency was 21.1 µM (active).

As to `CC(COC(C)(C)C)OCCCO` (stereo not given), the “activity change, negative = cytotoxicity” value was -2.39%.

`Nc1cc(S(=O)(=O)O)ccc1O`: the “activity change, negative = cytotoxicity” value was -3.12%.

For the compound `CN1CCCC(n2nc(Cc3ccc(Cl)cc3)c3ccccc3c2=O)CC1` (stereo not given), the “activity change, negative = cytotoxicity” value was -13.9% [at 42.5 µM].

These data come from PubChem BioAssay (Tox21).
